Screening results: PubChem, several laboratories
BoNT-A LC inh2 = blocks Botulinum neurotoxin A light chain protease; multiplex microsphere protease substrate cleavage, flow cytometry; inhibition, % at 10 µM; 360,000 compounds, 0.17% hits; AID 588499
Autofluor counter = counter-screen for toxin protease inhibitors: compound fluorescence | compound autofluorescence counterscreen, microsphere flow cytometry; hits give high values | fluorescence intensity (test concentration not listed) | 360,000 compounds, 3.1% hits | AID 624483; in the data active = fluorescence intensity above about 16000; inconclusive = no clear call, values can overlap the other calls
MazF activator = MazEF (E. coli) toxin RNase activation; FAM/BHQ RNA-DNA oligo cleavage fluorescence, 5 h; activation, % at 20 µM; P0AE70; 350,000 compounds, 0.32% hits; in the data active = activation above about 50%
Target sequence (P0AE70 whole entry, looked up): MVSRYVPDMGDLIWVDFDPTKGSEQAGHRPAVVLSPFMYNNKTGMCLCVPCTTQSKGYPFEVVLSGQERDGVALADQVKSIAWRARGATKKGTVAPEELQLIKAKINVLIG
Anthrax LF inh2 = anthrax lethal factor protease inhibition | P15917 | multiplex microsphere protease cleavage assay, LF | inhibition, % at 10 µM | 360,000 compounds, 0.12% hits
PfHsp40 rescue = compounds rescuing yeast from Plasmodium falciparum HSP40 toxicity; S. cerevisiae expressing PfHsp40, growth rescue, ATP luminescence; growth rescue, % at 12.5 µM; 340,000 compounds, 0.68% hits; AID 504582; in the data active = growth rescue above about 28%, passing the limit was not always enough; inconclusive = no clear call, values can overlap the other calls;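 also: yeast W303a lacking pdr1 and pdr3 grown in galactose medium; growth measured after three days at 30 °C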
BoNT-F LC inh = inhibitors of Botulinum neurotoxin F light chain protease | Multiplex microsphere protease cleavage assay, flow cytometry | inhibition, % at 10 µM | 360,000 compounds, 0.22% hits | AID 588497; in the data active = inhibition above about 35%, passing the limit was not always enough; inconclusive = no clear call, values can overlap the other calls
Of the large screens only hits and unclear results are named; the others gave an inactive call. Most compounds without a hit are left out; they make up all but 4.3% or so of the library. Rule as the data show it, unless noted: active = inhibition above about 30%; inconclusive = no clear call, values can overlap the other calls; inactive = below that.

CC(CC(=O)NCc1ccccc1)C1CCCO1 (stereo unspecified)	Autofluor counter 19114
Cc1cccc(NC(=O)c2ccc(Cn3cc(C(F)(F)F)ccc3=O)cc2)c1	Autofluor counter 16900
COc1cc(/C=C2\C(=N)N3N=C(C)SC3=NC2=O)cc(OC)c1OCCOc1ccccc1C	BoNT-F LC inh 55.3
CCCC(Oc1ccc(Br)cc1)c1nc2c3cc(OC)c(OC)cc3nc(=S)n2[nH]1 (stereo unspecified)	none
O=C(/C=C/c1ccco1)c1cccc([N+](=O)[O-])c1	PfHsp40 rescue 27.4
COc1ccc(C2C(C(=O)c3cccs3)=C(O)C(=O)N2c2nnc(C)s2)cc1OC (stereo unspecified)	MazF activator 69
O=[N+]([O-])c1cc(F)c2cccnc2c1O	PfHsp40 rescue 73
O=C(NCCOc1ccccc1F)C1CCC(=O)N(CC2CCCCC2)C1 (stereo unspecified)	none
COc1ccc(CNc2cc(C)nc3ncnn23)c(OC)c1	Autofluor counter 22962
Cc1ccccc1C(=O)N1CCC(C(=O)N2CCN(c3ncccn3)CC2)CC1	none
O=C(CCC1COc2ccccc2O1)NC1CCCCC1 (stereo unspecified)	Autofluor counter 23549
Cc1cccc(N=c2c([N+](=O)[O-])nn(-c3ccc(Cl)cc3)n2O)c1	none
COc1ccc(COc2ccc(S(=O)(=O)N3CCCC3)cc2C(N)=O)cc1F	none
O=C1C=C(c2c(O)ccc3ccccc23)c2ccccc2C1=O	MazF activator 80
Cc1noc(C)c1-c1nc(CS(=O)(=O)c2ccccc2)no1	BoNT-A LC inh2 inconclusive, BoNT-F LC inh inconclusive
Cn1c(C(=O)Nc2ccc3c(c2)OCO3)cc2sccc21	none
O=C(CN1CCOCC1)Nc1ccc(Cl)cc1	BoNT-F LC inh inconclusive
COc1cccc(NC(=O)C2(C)CCN2Cc2ccc3ccccc3c2)c1 (stereo unspecified)	none (no result: MazF activator, PfHsp40 rescue)
Cc1ccc(C(=O)N2CCC3CC2c2cc(-c4ccc5c(c4)OCO5)ccc23)cc1 (stereo unspecified)	none
CCSc1nc(O)c(CC)c(=O)n1C(C)CC (stereo unspecified)	Autofluor counter 22314
O=C(NCCc1ccccc1)c1ccc(S(=O)(=O)N2CCCC2)cc1	none
COc1ccccc1-n1c(SCC(=O)N2CCOCC2)nc(O)cc1=O	none
O=C(C1CC1)N1CCC(c2nc(-c3ccc(S(=O)(=O)NCC4CCCO4)cc3)no2)CC1 (stereo unspecified)	Autofluor counter 19413
CC1Oc2ccccc2N(CC(=O)NCCc2ccccc2)C1=O (stereo unspecified)	Autofluor counter 26874
O=C(/C=C/c1ccco1)N(c1ccccn1)c1ccccn1	none
CCOC(=O)c1nn(-c2ccc(F)cc2)c2nc(CC(C)C)c(C#N)c(=O)n12	Autofluor counter 18268
S=c1nc(-c2ccccc2)[nH]n1-c1ccccc1	Autofluor counter 25268
CC(C)(C)n1nnnc1C(c1cc2cc3c(cc2[nH]c1=O)OCO3)N1CCN(c2ccccc2)CC1 (stereo unspecified)	none
COCc1c(C(=O)OC)nnn1-c1ccccc1	BoNT-A LC inh2 inconclusive, Autofluor counter 22960
CN(c1ccc(C(=O)N2CCN(Cc3ccc4c(c3)OCO4)CC2)cc1)S(=O)(=O)c1ccccc1	Autofluor counter 23288
COCCn1nnnc1C(C(C)C)N(Cc1ccccc1)Cc1cc2cc(OC)ccc2[nH]c1=O (stereo unspecified)	none
CCCN(CCC)C1Sc2ccc(C(=O)OC)cc2NC1=O (stereo unspecified)	Autofluor counter 19484
COc1ccc(/C=C/C(=O)Oc2ccc(/C=N/NC(=O)c3ccncc3)cc2)cc1	none
O=c1cc(-c2c(O)c3ccccc3n(Cc3ccccc3)c2=O)[nH][nH]1	PfHsp40 rescue 155.2
Cc1c(C)c2cccnc2c2ncccc12	PfHsp40 rescue 76
O/N=C(/CCc1ccccc1)C1(O)CCCCC1	none
O=C(CCCn1c(SCC(=O)NC2CCCCC2)nc2ccccc2c1=O)NCC1CCCO1 (stereo unspecified)	Autofluor counter 21817
CCn1c2ccc(F)cc2c2nc3ccccc3nc21	none
Cc1nnc(N2CCCC(C(=O)NCc3ccc(OC(C)C)cc3)C2)c2nn(-c3ccccc3)c(C)c12 (stereo unspecified)	Autofluor counter 24028, MazF activator 88.4
Cc1ccc(F)c(NC(=O)c2c(-c3ccccc3)noc2C)c1	none
O=C(CC1COc2ccccc2O1)NC1CCCCC1 (stereo unspecified)	none
COc1ccccc1C(=O)Nc1nnc([C@@H]2C[C@H](O)[C@@H](CO)O2)s1	none (no result: MazF activator, PfHsp40 rescue)
O=C(Nc1cccc(F)c1)C1CCN(C(=O)c2ccc(Br)cc2)CC1	Autofluor counter 23473
COC(=O)C1=C(C(=O)OC)C2C=CC1C1C(OC(C)=O)C(OC(C)=O)C21 (stereo unspecified)	none (no result: PfHsp40 rescue)
COc1cc(S(=O)(=O)Nc2cccnc2)ccc1Cl	none
O=C(NCCCn1ccnc1)c1cc(-c2ccc(Br)cc2)on1	none
CC(=O)/C(=N/Nc1cccc(Cl)c1)N1CCOCC1	none
O=C(CNC(=O)c1ccncc1)N/N=C/c1ccc(O)cc1O	none
Cc1nn(Cc2ccccc2)c2ncccc12	BoNT-F LC inh inconclusive
COc1ccc(C)cc1Nc1n[n+](-c2ccccc2)c(-c2cc([N+](=O)[O-])cc(OC)c2O)s1	MazF activator 445.0
Cc1ccc(/C=C(\C#N)C(=O)NCC2CCCO2)o1 (stereo unspecified)	PfHsp40 rescue inconclusive
Cc1nnc(NC(=O)CSc2nccn2Cc2ccccc2)s1	none
COc1ccccc1N1CCN(CC(=O)Nc2ccc(Cl)c(C(F)(F)F)c2)CC1	Autofluor counter 16616
CCOc1ccc(NC(=O)CCNC(=O)Cn2ccc3ccccc3c2=O)cc1	none
Cc1ccc(NS(=O)(=O)c2ccc(C(=O)N3CCCC(C(F)(F)F)C3)cc2)cc1 (stereo unspecified)	PfHsp40 rescue 51
Cc1ccc(S(=O)(=O)c2c(N)n(CCC(C)C)c3nc4ccccc4nc23)cc1	Autofluor counter 22605
CCc1ccccc1OCC(=O)Nc1ccc(N2CCCC2)cc1C	Autofluor counter 23739
Cc1ccc(S(=O)(=O)N(C)C)cc1NC(=S)N1CCN(Cc2ccc3c(c2)OCO3)CC1	none
Cc1oc(-c2ccccc2Cl)nc1CSCC(=O)N1CCCC1	Autofluor counter 22629
Cc1ccc(-c2cc3nc(C)cc(NCc4ccco4)n3n2)cc1	Autofluor counter 16495
Oc1ccc(Cl)cc1CNc1ccc(Br)cn1	Autofluor counter 23615
CC(C(=O)OCC(=O)c1cccc([N+](=O)[O-])c1)N1C(=O)C2C3C=CC(C3)C2C1=O (stereo unspecified)	none
Nn1c(SCc2cccc(Br)c2)nnc1-c1ccncc1	BoNT-F LC inh inconclusive
Cc1cccc(C(C#N)c2nc3ccccc3nc2C(F)(F)F)c1 (stereo unspecified)	none
Fc1ccc(-c2nc3c(-c4ccc(Cl)cc4)cnn3cc2CCN2CCOCC2)cc1	none
O=C(CN1c2cccc3cccc(c23)S1(=O)=O)N1CCOCC1	Autofluor counter 16664
